Test results as given in PubChem BioAssay (NCATS).
Results filed as inconclusive are left out. Activity calls are given as the source filed them. Calls follow the shape of the dose curve; as a rule, active = well fitted curve in the direction sought with a large enough effect; inconclusive = small, poorly fitted or top-dose-only effect, or another doubt; inactive = no such curve, though single readings can be large; an effect the other way counts as inactive or inconclusive.

Legend:
[1] = tested on: C33A; assay: Primary qHTS to identify gynecologic anti-cancer compounds using libraries of approved drugs and bioactive compounds (AID 1345084); conditions: Gynecologic cancer cell panel viability, ATPlite luminescence, 48 h; series mostly up to 57.5 µM; also: nearly all actives have a fitted effect of over 55% in size
In short: (§1)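 Cells, 1,000 per well, were allowed to settle for 16 h at 37 C before compound addition. Five concentrations were tested for 48 h, and viability was read by ATPlite luminescence after 15 min at room temperature.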

[2] = tested on: CAOV3; assay: as above; conditions: Gynecologic cancer cell panel viability, ATPlite luminescence, 48 h; series mostly up to 57.5 µM
In short: as §1

[3] = tested on: CASKI; assay: as above; conditions: Gynecologic cancer cell panel viability, ATPlite luminescence, 48 h; series mostly up to 57.5 µM
In short: as §1

[4] = tested on: Es-2; assay: as above; conditions: Gynecologic cancer cell panel viability, ATPlite luminescence, 48 h; series mostly up to 57.5 µM
In short: as §1

[5] = tested on: HeLa; assay: as above; conditions: Gynecologic cancer cell panel viability, ATPlite luminescence, 48 h; series mostly up to 57.5 µM
In short: as §1

[6] = tested on: Hek293T; assay: as above; conditions: Gynecologic cancer cell panel viability, ATPlite luminescence, 48 h, control line for the selectivity index; series mostly up to 57.5 µM
In short: as §1

[7] = tested on: JEG-3; assay: as above; conditions: Gynecologic cancer cell panel viability, ATPlite luminescence, 48 h; series mostly up to 57.5 µM
In short: as §1

[8] = tested on: OV90; assay: as above; conditions: Gynecologic cancer cell panel viability, ATPlite luminescence, 48 h; series mostly up to 57.5 µM
In short: as §1

[9] = tested on: PA-1; assay: as above; conditions: Gynecologic cancer cell panel viability, ATPlite luminescence, 48 h; series mostly up to 57.5 µM
In short: as §1

[10] = tested on: MKL-1; assay: qHTS assay to identify novel small-molecules to repurpose for Merkel cell carcinoma treatment (AID 1296009); conditions: MCC and control cell lines, CellTiter-Glo viability, 72 h; series mostly up to 46 µM; also: nearly all actives have a fitted effect of over 60% in size
In short: (§2)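 Dose-response viability screen; 72 hr exposure at 37 degree celsius; CellTiter-Glo added, 10 min room temperature, luminescence read; RLUs scaled between no-cell and DMSO wells.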

[11] = tested on: MKL-2; assay: as above; conditions: MCC and control cell lines, CellTiter-Glo viability, 72 h; series mostly up to 46 µM
In short: as §2

[12] = tested on: UISO; assay: as above; conditions: MCC and control cell lines, CellTiter-Glo viability, 72 h; series mostly up to 46 µM
In short: as §2

[13] = tested on: SKOV3; assay: Primary qHTS to identify gynecologic anti-cancer compounds using libraries of approved drugs and bioactive compounds (AID 1345084); conditions: Gynecologic cancer cell panel viability, ATPlite luminescence, 48 h; series mostly up to 57.5 µM; also: nearly all actives have a fitted effect of over 55% in size
In short: as §1

[14] = tested on: MCC-13; assay: qHTS assay to identify novel small-molecules to repurpose for Merkel cell carcinoma treatment (AID 1296009); conditions: MCC and control cell lines, CellTiter-Glo viability, 72 h; series mostly up to 46 µM; also: nearly all actives have a fitted effect of over 60% in size
In short: as §2

[15] = tested on: MCC-26; assay: as above; conditions: MCC and control cell lines, CellTiter-Glo viability, 72 h; series mostly up to 46 µM
In short: as §2

[16] = tested on: WaGa; assay: as above; conditions: MCC and control cell lines, CellTiter-Glo viability, 72 h; series mostly up to 46 µM
In short: as §2

Measured: Potency
Potency is read from the fitted curve at half-maximal effect.

O=[N+]([O-])c1ccc(-c2nc(-c3ccc(F)cc3)c(-c3ccncc3)[nH]2)cc1
inactive: [1] | [2] | [3] | [4] | [5] | [6] | [7] | [8] | [9]

NC(=O)C1(N2CCCCC2)CCN(CCCN2c3ccccc3CCc3ccc(Cl)cc32)CC1
active: [1] 25.1 µM | [8] 22.4 µM

CC(=O)Oc1ccc(C2(c3ccc(OC(C)=O)cc3)Oc3ccccc3NC2=O)cc1
inactive: [10] | [11] | [1]
active: [9] 31.6 µM

CCCCCCCCCCCCCCCCCCNC(=O)OC1CCN(C(=O)OC[C@H](COC(=O)N(Cc2cccc[n+]2CC)C(=O)c2ccccc2OC)OC)CC1
inactive: [7]
active: [10] 11.9 µM | [11] 2.66 µM | [12] 6.68 µM | [2] 15.8 µM | [3] 15.8 µM | [8] 28.2 µM | [9] 12.6 µM | [13] 20 µM

O=C(c1cc(O)c(O)c(O)c1)c1ccc(O)c(O)c1O
not listed: [10] | [11] | [16]
inactive: all other assays above

CC(C)(C)c1ccc(O)c(O)c1
active: [10] 6.86 µM | [11] 6.11 µM | [12] 15.4 µM | [16] 10.9 µM | [8] 35.5 µM | [13] 31.6 µM

O=C(c1ccccc1)c1ccccc1
not listed: [10] | [11] | [12] | [14] | [15] | [16]
inactive: all other assays above

CC(COc1ccccc1)NN (configuration not stated)
not listed: [10] | [11] | [12] | [14] | [15] | [16]
inactive: all other assays above

CN1CCC(Nc2ncc3ncnc(Nc4ccc(F)c(Cl)c4)c3n2)CC1
inactive: [14] | [15] | [12] | [3] | [4] | [5]
active: [11] 15 µM

CC(C(O)c1ccccc1)N(C)CCOC(c1ccccc1)c1ccccc1 (configuration not stated)
inactive: [14] | [15] | [4] | [5] | [9]
active: [13] 20 µM

CN1CCCN(C(c2ccccc2)c2ccc(Cl)cc2)CC1 (configuration not stated)
inactive: [15] | [1] | [2] | [4] | [5] | [7] | [9]

COC(=O)[C@H]1[C@H]2C[C@@H]3c4[nH]c5cc(OC)ccc5c4CCN3C[C@H]2C[C@@H](OC(=O)/C=C/c2ccc(O)c(OC)c2)[C@@H]1OC
active: [8] 31.6 µM | [13] 35.5 µM
inactive: [14] | [1] | [3] | [4] | [5] | [6] | [9]

C[C@@H](O[C@H]1OCCN(Cc2n[nH]c(=O)[nH]2)[C@H]1c1ccc(F)cc1)c1cc(C(F)(F)F)cc(C(F)(F)F)c1
inactive: [1] | [2] | [3] | [4] | [6] | [7] | [8] | [9]

COc1c(C)c2c(c(O)c1C/C=C(\C)CCC(=O)OCCN1CCOCC1)C(=O)OC2
inactive: [10] | [11] | [16] | [2] | [7]
active: [14] 0.944 µM

O=C1NC2CCCCN2C12CCN(CCCN1c3ccccc3CCc3ccc(Cl)cc31)CC2 (configuration not stated)
inactive: [1] | [5] | [7]
active: [11] 21.1 µM

COc1ccc([C@@H]2Sc3ccccc3NC(=O)[C@@H]2O)cc1
inactive: [15] | [11] | [1] | [2] | [3] | [4] | [5] | [7] | [8]

O=C1NCCN1CCN1CCC(c2cn(-c3ccc(F)cc3)c3ccc(Cl)cc23)CC1
active: [15] 21.1 µM | [10] 8.41 µM | [11] 2.99 µM | [16] 10.6 µM | [1] 20 µM | [3] 35.5 µM | [6] 31.6 µM | [13] 28.2 µM

CO/N=C(/C(=O)N[C@@H]1C(=O)N2C(C(=O)[O-])=C(C[n+]3ccn4ncccc43)CS[C@H]12)c1nsc(N)n1
not listed: [10] | [11] | [12] | [14] | [15] | [16]
inactive: all other assays above

CC(NN)c1ccccc1 (configuration not stated)
inactive: [1] | [2] | [3] | [4] | [5] | [6] | [7] | [8] | [9]

Nc1ncnc2n[nH]c(Nc3ccc(F)cc3)c12
active: [9] 25.1 µM
